According to PubChem BioAssay AID1159580 (chemical genetic matrix, 2015):
Where “and” joins values, the source holds several entries; their conditions need not be identical. Identical values can stand only once. In all, about 5,500 compounds went through this assay and about 2,000 (36%) were called active. Inconclusive results (about 18%) are left out. Cut-off read from the data, not from the text of the source: active = normalized growth mostly below about 0.91 (no sharp cut-off); inconclusive = no clear call, values can overlap the other calls; inactive = mostly above about 0.92. The list shows a part of the results.

Experiment: chemical genetic growth profiling, strain panel (AID 1159580);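 note: tested at 20 µM; growth read once vehicle control cultures reached saturation at 30 °C; 1 = growth at the plate median or of vehicle wells; lower values mean less growth of the strain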
Settings: growth OD

Measured: normalized growth

NC(N)=Nc1nc(CSCCC(N)=NS(N)(=O)=O)cs1
inactive: S. cerevisiae deletion strains, locus YKL009W, strain mrt4, hits give low values 1.04 | S. cerevisiae deletion strains, locus YKL068W, hits give low values 1.01 | S. cerevisiae deletion strains, locus YKL085W, strain MDH1 (second series), hits give low values 0.987 | S. cerevisiae deletion strains, locus YKL085W, strain MDH1, hits give low values 0.987 | S. cerevisiae deletion strains, locus YKL160W, strain elf1, hits give low values 0.974 | S. cerevisiae deletion strains, locus YKL190W, strain CNB1, hits give low values 1 | S. cerevisiae deletion strains, locus YKR001C, strain vps1, hits give low values 1.01 | S. cerevisiae deletion strains, locus YKR026C, strain gcn3, hits give low values 0.981 | S. cerevisiae deletion strains, locus YKR091W, strain srl3, hits give low values 0.97 | S. cerevisiae deletion strains, locus YLL001W, strain dnm1, hits give low values 0.933 | S. cerevisiae deletion strains, locus YLL026W, hits give low values 0.992 | S. cerevisiae deletion strains, locus YLL041C, strain sdh2, hits give low values 0.995 | S. cerevisiae deletion strains, locus YLR027C, strain aat2, hits give low values 0.987 | S. cerevisiae deletion strains, locus YLR039C, strain RIC1, hits give low values 0.979 | S. cerevisiae deletion strains, locus YLR058C, strain SHM2, hits give low values 1.02 | S. cerevisiae deletion strains, locus YLR102C, strain apc9, hits give low values 1.01 | S. cerevisiae deletion strains, locus YLR113W, strain HOG1, hits give low values 0.97 | S. cerevisiae deletion strains, locus YLR221C, strain rsa3, hits give low values 0.99 | S. cerevisiae deletion strains, locus YLR258W, strain gsy2, hits give low values 0.998 | S. cerevisiae deletion strains, locus YLR262C, strain YPT6 (second series), hits give low values 0.961 | S. cerevisiae deletion strains, locus YLR262C, strain YPT6, hits give low values 0.979 | S. cerevisiae deletion strains, locus YLR268W, strain sec22, hits give low values 1.05 | S. cerevisiae deletion strains, locus YLR320W, strain mms22, hits give low values 1.01 | S. cerevisiae deletion strains, locus YLR330W, strain CHS5, hits give low values 0.996 | S. cerevisiae deletion strains, locus YLR342W, strain FKS1 (second series), hits give low values 1.02 | S. cerevisiae deletion strains, locus YLR342W, strain FKS1, hits give low values 0.983 | S. cerevisiae deletion strains, locus YLR357W, strain rsc2, hits give low values 1.04 | S. cerevisiae deletion strains, locus YLR370C, strain arc18, hits give low values 0.972 | S. cerevisiae deletion strains, locus YLR371W, strain rom2, hits give low values 1.01 | S. cerevisiae deletion strains, locus YLR384C, strain iki3, hits give low values 0.963 | S. cerevisiae deletion strains, locus YLR418C, strain cdc73, hits give low values 0.999 | S. cerevisiae deletion strains, locus YML016C, strain PPZ1, hits give low values 0.997 | S. cerevisiae deletion strains, locus YML032C, strain rad52, hits give low values 1.02 | S. cerevisiae deletion strains, locus YML120C, strain ndi1, hits give low values 0.977 | S. cerevisiae deletion strains, locus YML124C, strain tub3, hits give low values 1 | S. cerevisiae deletion strains, locus YMR058W, strain fet3, hits give low values 0.991 | S. cerevisiae deletion strains, locus YMR078C, strain ctf18, hits give low values 1.02 | S. cerevisiae deletion strains, locus YMR125W, strain sto1, hits give low values 0.956 | S. cerevisiae deletion strains, locus YMR129W, hits give low values 0.99 | S. cerevisiae deletion strains, locus YMR205C, strain PFK2, hits give low values 0.988 | S. cerevisiae deletion strains, locus YMR223W, strain ubp8, hits give low values 1.01 | S. cerevisiae deletion strains, locus YMR231W, strain pep5, hits give low values 0.971 | S. cerevisiae deletion strains, locus YMR263W, strain SAP30, hits give low values 1.01 | S. cerevisiae deletion strains, locus YMR307W, strain GAS1, hits give low values 0.95 | S. cerevisiae deletion strains, locus YNL067W, strain RPL9B, hits give low values 1.01 | S. cerevisiae deletion strains, locus YNL071W, strain lat1, hits give low values 0.996 | S. cerevisiae deletion strains, locus YNL128W, strain TEP1, hits give low values 1.01 | S. cerevisiae deletion strains, locus YNL153C, strain GIM3, hits give low values 1.01 | S. cerevisiae deletion strains, locus YNL175C, strain NOP13, hits give low values 1.01 | S. cerevisiae deletion strains, locus YNL183C, strain NPR1, hits give low values 0.931 | S. cerevisiae deletion strains, locus YNL197C, strain WHI3, hits give low values 1.01 | S. cerevisiae deletion strains, locus YNL209W, strain ssb2, hits give low values 0.993 | S. cerevisiae deletion strains, locus YNL224C, strain SQS1, hits give low values 0.986 | S. cerevisiae deletion strains, locus YNL233W, strain BNI4, hits give low values 1.01 | S. cerevisiae deletion strains, locus YNL248C, strain rpa49, hits give low values 0.994 | S. cerevisiae deletion strains, locus YNL250W, strain rad50, hits give low values 1 | S. cerevisiae deletion strains, locus YNL271C, strain bni1, hits give low values 1.01 | S. cerevisiae deletion strains, locus YNL298W, strain CLA4, hits give low values 1.02 | S. cerevisiae deletion strains, locus YNL307C, strain MCK1, hits give low values 1.01 | S. cerevisiae deletion strains, locus YNL322C, strain KRE1 (second series), hits give low values 0.963 | S. cerevisiae deletion strains, locus YNL322C, strain KRE1, hits give low values 1 and 1.01 | S. cerevisiae deletion strains, locus YNR049C, strain mso1, hits give low values 0.972 | S. cerevisiae deletion strains, locus YNR052C, strain pop2, hits give low values 1.02 | S. cerevisiae deletion strains, locus YOL006C, strain TOP1, hits give low values 1.06 | S. cerevisiae deletion strains, locus YOL012C, strain htz1 0.851 | S. cerevisiae deletion strains, locus YOL147C, strain pex11, hits give low values 1.01 | S. cerevisiae deletion strains, locus YOR001W, strain rrp6, hits give low values 0.972 | S. cerevisiae deletion strains, locus YOR061W, strain CKA2, hits give low values 1 | S. cerevisiae deletion strains, locus YOR069W, strain VPS5, hits give low values 1.01 | S. cerevisiae deletion strains, locus YOR070C, strain gyp1, hits give low values 0.982 | S. cerevisiae deletion strains, locus YOR080W, strain dia2, hits give low values 0.97 | S. cerevisiae deletion strains, locus YOR083W, strain WHI5 (second series), hits give low values 0.992 | S. cerevisiae deletion strains, locus YOR083W, strain WHI5, hits give low values 0.965 | S. cerevisiae deletion strains, locus YOR106W, strain vam3, hits give low values 0.96 | S. cerevisiae deletion strains, locus YOR136W, strain idh2, hits give low values 1 | S. cerevisiae deletion strains, locus YOR144C, strain elg1, hits give low values 1.01 | S. cerevisiae deletion strains, locus YOR184W, strain ser1, hits give low values 1 | S. cerevisiae deletion strains, locus YOR231W, strain MKK1, hits give low values 0.959 | S. cerevisiae deletion strains, locus YOR265W, strain rbl2, hits give low values 0.986 | S. cerevisiae deletion strains, locus YOR270C, strain vph1, hits give low values 0.966 | S. cerevisiae deletion strains, locus YOR290C, strain snf2, hits give low values 1 | S. cerevisiae deletion strains, locus YOR316C, strain cot1, hits give low values 1 | S. cerevisiae deletion strains, locus YPL051W, strain arl3, hits give low values 0.99 | S. cerevisiae deletion strains, locus YPL055C, strain LGE1, hits give low values 0.97 | S. cerevisiae deletion strains, locus YPL078C, strain atp4, hits give low values 0.968 | S. cerevisiae deletion strains, locus YPL106C, strain sse1, hits give low values 0.999 | S. cerevisiae deletion strains, locus YPL240C, strain hsp82, hits give low values 1 | S. cerevisiae deletion strains, locus YPL241C, strain CIN2, hits give low values 0.997 and 1.01 | S. cerevisiae deletion strains, locus YPL256C, strain CLN2, hits give low values 0.961 | S. cerevisiae deletion strains, locus YPR119W, strain clb2, hits give low values 1 | S. cerevisiae deletion strains, locus YPR141C, strain kar3, hits give low values 1 | S. cerevisiae deletion strains, locus YPR163C, strain tif3, hits give low values 1.02 | S. cerevisiae deletion strains, locus YPR167C, strain met16, hits give low values 1.01 | S. cerevisiae deletion strains, strain wtn01, hits give low values 1.02 | S. cerevisiae strains, strain wild type, hits give low values 1
